# Reference: PMC10726135, “HNF4α isoforms regulate the circadian balance between carbohydrate and lipid metabolism in the liver”
# In all, about 18,000 sequences were measured (“log2 normalized intensity”: median about 0.39, highest 2% from about 6.6 on). This excerpt belongs to a sample that is enriched for the highest values.
# Molecular target: T1, HNF4alpha2 (COS-7 nuclear extract) (Homo sapiens, UniProt P41235 1-474)
# T1 sequence: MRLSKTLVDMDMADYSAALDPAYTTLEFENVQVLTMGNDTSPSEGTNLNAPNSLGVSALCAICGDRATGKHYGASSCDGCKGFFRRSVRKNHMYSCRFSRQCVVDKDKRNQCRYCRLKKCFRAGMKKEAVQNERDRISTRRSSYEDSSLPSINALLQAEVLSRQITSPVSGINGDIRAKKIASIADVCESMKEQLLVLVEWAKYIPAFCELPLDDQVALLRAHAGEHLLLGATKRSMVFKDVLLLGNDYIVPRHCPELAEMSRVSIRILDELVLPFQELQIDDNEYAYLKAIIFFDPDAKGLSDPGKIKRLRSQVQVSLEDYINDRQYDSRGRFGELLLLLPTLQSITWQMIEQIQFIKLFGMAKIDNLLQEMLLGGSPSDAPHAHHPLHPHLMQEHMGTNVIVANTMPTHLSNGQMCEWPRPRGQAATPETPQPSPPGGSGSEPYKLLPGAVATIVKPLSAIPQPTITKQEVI
# Assay: protein-binding microarray; COS-7 nuclear extract on double-stranded Agilent 4x180k PBM; binding buffer, salt, pH and temperature not given in the material; high values mean tight binding
# Details: chain copies: 2; label: 3' end of strand 1 on the slide; dsDNA, one strand shown
# How it was run: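 Binding signal is the background-corrected, normalized gProcessedSignal calculated by Agilent software. It was measured by applying nuclear extracts of COS-7 cells transiently transfected with a human HNF4α isoform expression vector to a custom Agilent SurePrint G3 4x180k array of ~44,000 double-stranded ~60-nt test sequences in quadruplicate, then imaging bound HNF4α on an Agilent G2565CA scanner at 2-µm resolution.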
row,Sequence,binding signal
1,CCTGAGAGGCCAGTTTGACCTTTGCATTCTGCCTAGGGAGATTAGAGTATCGGTCGA,7.56 log2 normalized intensity
2,TCTGACCAGGCTGATTTAGCTATTTGACCTGCCTAGGGAGATTAGAGTATCGGTCGA,4.02 log2 normalized intensity
3,TTGTTTAGGTACAAAGTCCATTGGAAGCCAGCCTAGGGAGATTAGAGTATCGGTCGA,5.82 log2 normalized intensity
4,TATGTGGTGGAATGGAAAGAATATGAACTTGCCTAGGGAGATTAGAGTATCGGTCGA,1.66 log2 normalized intensity
5,TGCACAACGACCCTTGCTCTGTTTTCTGACGCCTAGGGAGATTAGAGTATCGGTCGA,1.89 log2 normalized intensity
6,TCTAAGATTGGCCCTGATAATCAATCCAGCGCCTAGGGAGATTAGAGTATCGGTCGA,-0.941 log2 normalized intensity
7,TTGCATAGGCATTGTCTTGAAAGATAAAGTGCCTAGGGAGATTAGAGTATCGGTCGA,0.627 log2 normalized intensity
8,CCTCGCCTATGGTATGTATGGAATGTCACTGCCTAGGGAGATTAGAGTATCGGTCGA,1.63 log2 normalized intensity
9,CCCTACTGTACCCTATGCACCCCACAGTGCGCCTAGGGAGATTAGAGTATCGGTCGA,2.11 log2 normalized intensity
10,ATCTAAGCTGGACTTTGAACTTCATGTGTGGCCTAGGGAGATTAGAGTATCGGTCGA,7.91 log2 normalized intensity
11,CCTCTTGCGTGTTATCTATGGAACATGGACGCCTAGGGAGATTAGAGTATCGGTCGA,2.24 log2 normalized intensity
12,GGCATTAATTCTTCTTTGAAAGTTTGGTGGGCCTAGGGAGATTAGAGTATCGGTCGA,2.23 log2 normalized intensity
13,CTGGCAGCACCTGAAGAATTTGGACTTTGCGCCTAGGGAGATTAGAGTATCGGTCGA,7.7 log2 normalized intensity
14,GCAAACCTACCTGAACTTTGCCCCAGAGGAGCCTAGGGAGATTAGAGTATCGGTCGA,5.9 log2 normalized intensity
15,GCCCTTTGCCCTTTGCCCAACCCTCTCCCAGCCTAGGGAGATTAGAGTATCGGTCGA,5.55 log2 normalized intensity
16,CGGGTCAGCAGGGCACCGCCTCCACACCCCGCCTAGGGAGATTAGAGTATCGGTCGA,1.59 log2 normalized intensity
17,CTTTTCTGCTTTTGGAATTTGACCTCATTTGCCTAGGGAGATTAGAGTATCGGTCGA,6.91 log2 normalized intensity
18,GTCTGCTGCCCAGACACACAATATTATGTTGCCTAGGGAGATTAGAGTATCGGTCGA,-0.79 log2 normalized intensity
19,GACTCAGAAAAATATGTGGACTTCAAAGGTGCCTAGGGAGATTAGAGTATCGGTCGA,1.29 log2 normalized intensity
20,TAGGGCCTTGCTATGGAGTGGACTTTGGCTGCCTAGGGAGATTAGAGTATCGGTCGA,6.16 log2 normalized intensity
21,GACTTTGAACTTCATGTGTGGTGCAGATTCGCCTAGGGAGATTAGAGTATCGGTCGA,1.97 log2 normalized intensity
22,CCCCTCCCTCCGCAACCTTTACTCCTTGTGGCCTAGGGAGATTAGAGTATCGGTCGA,3.68 log2 normalized intensity
23,TAGGTTTGTGAGTCCAAAGGTCAGCCGGGGGCCTAGGGAGATTAGAGTATCGGTCGA,7.74 log2 normalized intensity
24,TTGCCCACCAATGATCAAAGGTTAGTCTTAGCCTAGGGAGATTAGAGTATCGGTCGA,3.63 log2 normalized intensity
25,ATAATTCAGTTTCATTGCACTTTGCCCTCTGCCTAGGGAGATTAGAGTATCGGTCGA,8.65 log2 normalized intensity
26,GTGAACTTTGCCCTCTCTTTCTGGAACCTAGCCTAGGGAGATTAGAGTATCGGTCGA,5.08 log2 normalized intensity
27,ACTTCTTTGTGATGTGTGGATTCAGCTCACGCCTAGGGAGATTAGAGTATCGGTCGA,1.29 log2 normalized intensity

row,Sequence,binding signal
1,TCCTGGAACTCTGACCTTTGCCCCCAGCCTGCCTAGGGAGATTAGAGTATCGGTCGA,9.67 log2 normalized intensity
2,CTAAGAGATTTGAATATGTACATGGACTTTGCCTAGGGAGATTAGAGTATCGGTCGA,6.19 log2 normalized intensity
3,ACCCCACGGACTTAAATTGTGCTGTGTCAGGCCTAGGGAGATTAGAGTATCGGTCGA,1.49 log2 normalized intensity
4,GTCCGGCAGAGCTATGGAATTTTGGCCTTTGCCTAGGGAGATTAGAGTATCGGTCGA,3.22 log2 normalized intensity
5,TTCTGATCTTTGACCTCTCCAGGGTCCTTGGCCTAGGGAGATTAGAGTATCGGTCGA,4.73 log2 normalized intensity
6,TAGACTTTGGACCTGGCCTGCGGGGTCAGGGCCTAGGGAGATTAGAGTATCGGTCGA,5.39 log2 normalized intensity
7,CTATTATGCCTTGACTTCAAATCATACTGAGCCTAGGGAGATTAGAGTATCGGTCGA,0.897 log2 normalized intensity
8,GGTCAGCAATGTGGACTTTGTCCTGTGGGCGCCTAGGGAGATTAGAGTATCGGTCGA,7.77 log2 normalized intensity
9,GGGCAGGGTCAGAACCTGCCCATGACCTTTGCCTAGGGAGATTAGAGTATCGGTCGA,5.92 log2 normalized intensity
10,TTTTCCACCCTCCCCTCCCCCTCCTCCCCTGCCTAGGGAGATTAGAGTATCGGTCGA,7.13 log2 normalized intensity
11,GCTCAGCTGGTTGCCCCTTTGACCCTCGGGGCCTAGGGAGATTAGAGTATCGGTCGA,6.11 log2 normalized intensity
12,CAGTGGTAACCACAGTACTGTCTTTTTGCCGCCTAGGGAGATTAGAGTATCGGTCGA,-0.854 log2 normalized intensity
13,TTTTAAGGTCTGGCATTCTTTTTGACCTTTGCCTAGGGAGATTAGAGTATCGGTCGA,7.55 log2 normalized intensity
14,ACAGAAGAAGGAAAAGGCCTGACCTTTGCCGCCTAGGGAGATTAGAGTATCGGTCGA,4.61 log2 normalized intensity
15,TAGCCAGACCTGTTCCTCTGCCCCTCATCGGCCTAGGGAGATTAGAGTATCGGTCGA,1.7 log2 normalized intensity
16,CCAGTTCTTTTGACCTTTGCCTCATTCTTAGCCTAGGGAGATTAGAGTATCGGTCGA,6.03 log2 normalized intensity
17,GACTCATCTCCAAACGAGACTTTGGACTTTGCCTAGGGAGATTAGAGTATCGGTCGA,8.97 log2 normalized intensity
18,TCTGTTTGATTCCATGCTGATAATGGAATTGCCTAGGGAGATTAGAGTATCGGTCGA,0.756 log2 normalized intensity
19,TGAGAGAGCATCCAGATAAAGCTGAAGAAAGCCTAGGGAGATTAGAGTATCGGTCGA,-0.814 log2 normalized intensity
20,GGGAGGAGGGCAACCTTTGAACTGGGTCTTGCCTAGGGAGATTAGAGTATCGGTCGA,4.09 log2 normalized intensity
21,CGGGTGAAGGTTAAATAGCTCATTAAGCTTGCCTAGGGAGATTAGAGTATCGGTCGA,-0.974 log2 normalized intensity
22,CAATGACCTTTGACCCTTCTCTGGGAGAAAGCCTAGGGAGATTAGAGTATCGGTCGA,8.21 log2 normalized intensity
23,CTGCTTTTGGAATTTGACCTCATTTGCTCCGCCTAGGGAGATTAGAGTATCGGTCGA,5.7 log2 normalized intensity
24,GCTGACCTTTGGTCTAAACCTACTTAGATCGCCTAGGGAGATTAGAGTATCGGTCGA,4.25 log2 normalized intensity
25,CAGAAAAATGGAGCAGCTCTGTATTGAGATGCCTAGGGAGATTAGAGTATCGGTCGA,-0.99 log2 normalized intensity
26,TTCTTTTTTTTTTTTTTTTTTTTTTGAGATGCCTAGGGAGATTAGAGTATCGGTCGA,3 log2 normalized intensity
27,GCTCCCTCCCCTCCTCCCTTGCTCACCCCAGCCTAGGGAGATTAGAGTATCGGTCGA,5.91 log2 normalized intensity
